Bioassay records (PubChem)
Only some compounds are listed: those with a hit (about 2.1% of all), similar ones and a draw of the others.
bovine MsrA act – activates bovine MsrA enzyme; purified bovine MsrA, absorbance read-out; 360,000 tested, 0.3% active; AID 602163; activation, % at 10.6 µM; in the data active means activation above about 7.5%;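 further: 0% = vehicle and 100% = reference activator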
ABCB6 inh 2 – inhibitors of human ABC transporter ABCB6 | Q9NP58 | 360,000 tested, 0.19% active | K562-ABCB6 porphyrin accumulation, flow cytometry, 1 h; active compounds read low | fluorescence ratio to DMSO, % at 10 µM;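 active means fluorescence ratio to DMSO below 75%, the collection mean minus 3 SD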;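 further: signal is porphyrin accumulated inside mitochondria; 100% equals median channel fluorescence of DMSO control wells; lower ratio means ABCB6 inhibition with less porphyrin fluorescence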
Target sequence (Q9NP58 whole entry, looked up): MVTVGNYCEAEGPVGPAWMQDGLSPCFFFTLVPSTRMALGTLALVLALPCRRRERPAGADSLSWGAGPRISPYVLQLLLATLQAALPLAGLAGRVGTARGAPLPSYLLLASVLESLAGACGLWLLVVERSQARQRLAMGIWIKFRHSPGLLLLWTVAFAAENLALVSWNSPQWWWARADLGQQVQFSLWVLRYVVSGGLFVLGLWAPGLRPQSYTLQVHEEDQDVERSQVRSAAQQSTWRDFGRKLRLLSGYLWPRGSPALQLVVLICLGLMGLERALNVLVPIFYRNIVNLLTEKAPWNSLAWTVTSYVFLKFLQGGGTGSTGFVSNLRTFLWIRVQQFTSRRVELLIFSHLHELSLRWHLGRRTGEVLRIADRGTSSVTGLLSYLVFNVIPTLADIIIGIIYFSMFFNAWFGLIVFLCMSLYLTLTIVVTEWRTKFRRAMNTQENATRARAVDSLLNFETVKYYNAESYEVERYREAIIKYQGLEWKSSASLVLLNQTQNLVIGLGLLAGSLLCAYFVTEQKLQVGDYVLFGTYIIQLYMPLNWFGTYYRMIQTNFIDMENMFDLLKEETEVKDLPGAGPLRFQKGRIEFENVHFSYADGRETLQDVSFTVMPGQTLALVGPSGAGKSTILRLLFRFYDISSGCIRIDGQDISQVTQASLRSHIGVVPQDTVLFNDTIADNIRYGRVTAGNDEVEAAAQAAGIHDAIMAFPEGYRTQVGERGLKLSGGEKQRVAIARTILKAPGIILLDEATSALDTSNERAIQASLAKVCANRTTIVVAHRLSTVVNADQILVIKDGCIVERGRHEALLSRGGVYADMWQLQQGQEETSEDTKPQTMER
SMARCA2 act – increases SMARCA2 function in MMTV reporter cells. MG213 cells, MMTV-luciferase reporter, dexamethasone, overnight. activation, % at 9.1 µM. 370,000 tested, 1% active. AID 652017; in the data active means activation above about 7.8%;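 further: 0% = vehicle wells and 100% = reference activator wells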
MsrA inhibitor – bovine MsrA inhibition; purified bovine MsrA, absorbance read-out; 360,000 tested, 0.75% active; inhibition, % at 15.5 µM; in the data active means inhibition above about 4.5%;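 further: 0% = vehicle wells with enzyme and 100% = reference inhibitor wells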
SMARCA2 conf – confirmation of SMARCA2 (BRM) function activators. 3,500 tested, 30% active. shares compounds with SMARCA2 act. activation, % at 9.1 µM. MG213 cells, MMTV-luciferase with dexamethasone, luminescence, overnight; MG213 cells expressing E1A, Rb sequestered; DMSO wells 0%, reference activator 100%. AID 652260;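 active means activation above its plate's cutoff, the mean activation of tested wells plus 3 SD, cut at about 7.9% in these data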
GAL4-VP16 Luc – GAL4-VP16 reporter activation counter-screen. 3,500 tested, 41% active. activation, % at 9.1 µM. shares compounds with SMARCA2 act. HEK293 GAL4-VP16 pG5luc reporter, luciferase luminescence; scaled: DMSO wells 0%, SAHA wells 100%;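 active means activation above the solvent-only control well mean plus 3 SD, averaged across control plates, cut at about 5.2% in these data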
The depositor's hits bear a star; · = not tested or not shown.

SMILES	bovine MsrA act	ABCB6 inh 2	SMARCA2 act	MsrA inhibitor	SMARCA2 conf	GAL4-VP16 Luc
COc1ccc(NC(=O)Cn2c(-c3ccccc3)cn(-c3ccc(C)cc3)c2=O)cc1	-2	97	-1	0	·	·
Cc1nnc(SCc2nc3ccccc3s2)n1N	-5	100	8.5*	1	8.2*	5
CSc1nc(C)cc(SCC(=O)Nc2ccc(Cl)cc2Cl)n1	-2	99	8.0*	0	0	0
COc1ccc(C)cc1NC(=O)c1cnc2n(c1=O)CCS2	-10	101	9.8*	3	3	2
CCC(=O)Nc1ccc(NC(=O)Cc2ccccc2)cn1	-1	93	8.7*	1	0	0
Cc1ccc(CN2CCCCC(NC(=O)c3cccc([N+](=O)[O-])c3)C2=O)cc1 (stereo not drawn)	·	·	-3	·	·	·
COc1cc(Cl)ccc1OCc1cc(C(=O)N(C)C2CCOC2)no1 (stereo not drawn)	1	90	8.7*	0	5	4
COC(=O)C(C)N1C(=O)S/C(=C\c2ccc(-c3ccc(C(=O)O)cc3C)o2)C1=O (stereo not drawn)	-3	99	11*	2	9.8*	10*
O=c1c2ccccc2nnn1Cc1ccccc1	-5	99	-1	-1	·	·
Cn1c(SCC(=O)Nc2ccc3cn[nH]c3c2)nnc1-c1cnccn1	0	96	2	1	·	·
Cc1ccc(NC(=O)Cn2nnc(-c3ccncc3)n2)cc1C	·	·	-4	·	·	·
C[C@H]1COc2cc(N3CCCC3)ccc2S(=O)(=O)N1	·	·	-3	0	·	·
O=[N+]([O-])c1ccccc1C=Nn1c(-c2cc(-c3ccccc3)n[nH]2)n[nH]c1=S	·	·	-6	·	·	·
CC(C)(C)OC(=O)NCc1ccccc1/C=C/S(=O)(=O)NCCc1ccccc1	·	·	-7	·	·	·
CC(=O)Nc1ccc(NC(=O)c2ccccc2Br)cc1	0	100	-5	1	·	·
Cc1ccc(NC(=O)CSc2nccn2Cc2ccco2)c(C)c1	-4	96	11*	0	9.9*	6.5*
C/C(CC(=O)Nc1ccc(Cl)c(C(F)(F)F)c1)=N\NC(=O)c1cccc(O)c1	-5	95	10*	1	0	1
CO/N=C/NC(=O)NOCc1ncc(C(F)(F)F)cc1Cl	1	106	0	0	·	·
Cc1ccc2nc(-c3ccccc3)c(Cc3cccc(F)c3)n2c1	0	123	4	0	·	·
COc1ccc2ccccc2c1C=NNC(=O)c1cc(-c2ccc(C)cc2)n[nH]1	·	·	-4	·	·	·
Cc1ccc(/C(C#N)=C\c2ccc(N3CCOCC3)o2)cc1	-7	133	9.1*	2	14*	21*
COc1ccc2c(ccc[n+]2[O-])c1	-4	99	0	0	·	·
COc1ccc(OC)c(NC(=O)C2(C)CCN2Cc2ccc(SC)cc2)c1 (stereo not drawn)	-2	96	-2	-1	·	·
Cc1c[nH]c2cccc(-c3ccc(OCc4ccccc4)cc3)c12	·	·	0	·	·	·
O=C(Nc1ccccc1)c1cc2ccccc2o1	-2	97	13*	-1	4	5
SMILES	bovine MsrA act	ABCB6 inh 2	SMARCA2 act	MsrA inhibitor	SMARCA2 conf	GAL4-VP16 Luc
CCOC1=C2[C@H](c3ccccc3)N(S(=O)(=O)c3ccc(C)cc3)C[C@H]2n2c(=O)n(-c3ccccc3)c(=O)n2C1	-2	100	-1	0	·	·
C/C(=N\NC(=O)c1ccc(NS(=O)(=O)c2cccs2)cc1)c1cccs1	-3	95	-4	3	·	·
COC(=O)[C@]1(CNS(=O)(=O)C2CC2)CC(=O)N(C)[C@@H]1c1ccccc1	·	·	-1	·	·	·
CSc1nc2c(=O)[nH]cnc2s1	·	·	-2	0	·	·
CS(=O)(=O)c1ccc(C(=O)OCC(=O)N2CCOCC2)cc1[N+](=O)[O-]	-3	99	8.2*	0	18*	1
Nc1ccc(C(=O)NN2C(=O)[C@H](Cl)C2c2ccc(Cl)cc2)cc1 (stereo partly drawn)	-4	105	8.3*	0	-15	1
CCOc1ccc(Nc2nc(N)c([N+](=O)[O-])c(N3CCN(CC)CC3)n2)cc1	-3	97	12*	2	1	2
O=C(Cc1ccc(-c2ccccc2)cc1)Nc1ccccn1	-1	100	9.9*	0	16*	2
CC(NC(=O)COC(=O)c1ccc(N2CCCC2=O)cc1)c1ccc(F)cc1 (stereo not drawn)	-2	95	9.4*	0	-3	2
O=C(/C=C/c1ccccc1Cl)Nc1ccc(-c2nnc3n2CCCCC3)cc1	-3	101	10*	0	-4	-1
COc1ccc(-c2nc(-c3ccc(O)cc3O)cs2)cc1OC	-8	94	8.8*	2	18*	12*
O=C(O)CN1C(=O)c2cccc3c(Br)ccc1c23	-3	101	0	0	·	·
O=C(NC(=S)NCc1nc2ccccc2[nH]1)c1ccc(F)cc1	-4	100	9.9*	0	7	4
CCOC(=O)c1c(NC(=O)CN2CCN(S(=O)(=O)c3cc(Cl)ccc3Cl)CC2)sc(C(=O)N(C)C)c1C	-1	96	-4	1	·	·
COc1cccc(-c2cnc(C(O)c3ccc(Cl)c(Cl)c3)[nH]2)c1 (stereo not drawn)	-4	95	-1	1	·	·
CC(=O)Nc1ccc(NC(=O)c2ccccc2F)cc1	0	96	4	0	·	·
COCCn1c(SCc2nc3ccccc3s2)nc2ccccc21	-2	104	15*	1	7	8.1*
COc1cccc(C(O)c2nc(-c3cc(F)cc(F)c3)cs2)c1 (stereo not drawn)	-5	99	-2	1	·	·
C/C(=N\Nc1cccc([N+](=O)[O-])c1)c1cc2ccccc2o1	-3	92	-1	2	·	·
O=S(=O)(CC1NCc2ccccc21)NC1CCCC1 (stereo not drawn)	·	·	-6	·	·	·
CC(=O)Oc1ccc2c(=O)c(-c3ccccc3)coc2c1	-5	88	10*	0	3	5.6*
COc1ccc(OCC2CN(C3CCCC3)S(=O)(=O)CCO2)cc1 (stereo not drawn)	·	·	-4	-1	·	·
O=C(CNC(=O)c1ccc(Br)cc1)N/N=C/c1cccnc1	-4	103	10*	0	1	1
O=C(Nc1ccccc1F)C1(c2ccccc2)CC1(Cl)Cl (stereo not drawn)	-3	99	9.9*	0	0	1
Cc1cccc(-c2nc(C#N)c(N3CCC(C)CC3)o2)c1	0	101	2	0	·	·
CCOc1cccc(/C=C/c2ccc3cccc(O)c3n2)c1OC	1	79	14*	2	-9	28*
O=C1CN(C(=S)NC(=O)c2ccc(-c3ccccc3)cc2)CCN1	-3	97	10*	1	7	4
CCC1C(=O)n2nc(-c3ccccc3)cc2N=C1C (stereo not drawn)	-3	106	10*	0	12*	9.2*
O=C(O)c1ccc(COc2ccc3ccccc3c2)o1	-2	96	8.6*	-2	2	8.7*
